Sampled rows, rich in hits. Any-hit rate of the full collection: about 21%.
Pf growth 96h = P. falciparum growth inhibition at 96 hours; P. falciparum luciferase reporter growth, 96 h; Potency, µM (titrated, usually from 28.7 µM), for inactives: at the top dose activity change, negative = inhibition, usual class: inhibitors; 6.9% of 320,000 active; further: potency means the concentration at half of the fitted maximal effect; on the % scale 0 is the no-effect control and ±100 the full control effect
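Two parasite generations (96 h, 37 C, 5% CO2) of compound exposure in infected erythrocytes (0.05% parasitemia, 2% hematocrit). Luciferase-reporter P. falciparum; decreased luminescence indicates inhibited growth, aimed at apicoplast-acting delayed death.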
NS1 function inh = influenza NS1 inhibition. Potency, µM (top dose mostly 46.1 µM), for the others: top-dose activity, positive = more growth. 0.4% of 270,000 active. AID 2326; calls by dose curve; further: potency means the concentration at half of the fitted maximal effect; actives are rising curves; nearly all actives have a fitted effect of over 50% in size
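A cell-based growth assay was used: compounds that relieve NS1-induced slow growth of budding yeast raise OD600. Assay medium was yeast nitrogen base with ammonium sulphate and -URA supplement, pH 6.0, with 2% galactose.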
Pf growth 48h = P. falciparum growth inhibition at 48 hours (one generation). 5.9% of 310,000 active. P. falciparum luciferase growth in erythrocytes, 48 h. Potency, µM (doses to about 28.7 µM), for inactives: at the top dose activity change, negative = inhibition, usual class: inhibitors; further: potency means the concentration at half of the fitted maximal effect; on the % scale 0 is the no-effect control and ±100 the full control effect
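First compound was added to culture medium, then infected red cells at 0.1% parasitemia and 2% hematocrit (final). After incubation at 37 C under 5% CO2, luciferase detection reagent was dispensed and light output recorded.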
CHX counter = affects cycloheximide protein synthesis inhibition readout, counter-screen; cell reporter, cycloheximide protein synthesis inhibition counterscreen; max response, %; 12% of 300,000 active; AID 2314; in the data active means max response mostly above about 13%, no sharp cut-off; inactive means mostly below about 14%; further: read at 38.3 µM for the half of the compounds with a filed dose; 0% is about no effect
Shiga inhibitor = inhibitors of Shiga toxin in Vero cells | 9.2% of 290,000 active | AID 2315 | Vero cells, Shiga toxin protein synthesis inhibition reporter | inhibition, % at 38.7 µM; in the data active means inhibition mostly above about 28%, no sharp cut-off; inactive means mostly below about 43%; further: 0% is about no effect
Starred values were filed as active, the others as inactive; ? = inconclusive; . = not tested or not shown; [ ] = dose if it differs, or a comment. Unless noted, the call rests on the fitted dose curve; in most records, active means well fitted inhibition curve with a large enough effect; inconclusive means small, poorly fitted or top-dose-only effect, or another doubt; inactive means no such curve, though single readings can be large or run the other way.

SMILES	Pf growth 96h	NS1 function inh	Pf growth 48h	CHX counter	Shiga inhibitor
CCCCN1/C(=C/c2cccc[n+]2C)Sc2cc(NC(C)=O)ccc21	11%	1%	4.1µM*	2	-9
CC(C)C[C@H](NC(=O)[C@H](Cc1ccccc1)NC(=O)[C@@H]1CCCN1C(=O)[C@H](CC(=O)O)NC(=O)[C@@H]1CCC(=O)N1)C(=O)N[C@@H](CCCN=C(N)N)C(=O)N[C@@H](Cc1ccccc1)C(N)=O	.	.	.	6	-6
CCc1nnc(NC(=O)C2=CCN(S(=O)(=O)c3ccc(F)cc3)CC2)s1	?	5%	114%	3	-7
Cc1nc2cc(NCc3nc4ccccc4n3Cc3ccccc3)ccc2n1C	213%	7%	99%	27*	44*
Cn1c2ccccc2c2n[nH]c(=O)nc21	?	.	8%	-2	1
O=C(Cn1cnc2ccccc21)Nc1ccc2c(c1)OCCCO2	34%	.	41%	.	.
O=C(CCCN1CCOCC1)c1ccc2c(c1)OCCO2	69%	-5%	114%	32*	76
O=C(Nc1c(Cl)cc(Cl)cc1C(=O)NCc1cccnc1)c1ccc(Cl)cc1Cl	18%	-7%	1.5µM*	1	24
O=C(CSc1nc2ccccc2s1)NC1CCCC1	4%	-5%	15%	7	32
O=C(COC(=O)CCN1C(=O)C2CC=CCC2C1=O)Nc1ccc(Cl)cc1F (stereo unspecified)	-24%	.	-10%	.	.
Cc1nn(-c2ccccc2)c(N)c1Sc1ccc([N+](=O)[O-])cc1	?	-42%	13%	20*	12
O=C(c1ccc(F)cc1)C1CCN(C(=O)c2ccccc2F)CC1	?	-11%	33%	1	2
O=C(/C=C/c1ccccc1)NCCCNC(=O)/C=C/c1ccccc1	8.3µM*	.	?	4	23
O=C(c1ccccc1Cl)N1N=C(c2ccc(Br)cc2)CC1c1nc2ccccc2[nH]1 (stereo unspecified)	52%	-81%	3%	17*	28
Cn1c(=O)[nH]c(=O)c2c1nc(N1CCN(CCO)CC1)n2Cc1ccccc1	?	23%	-2%	-2	-10
COc1ccccc1CNC(=O)c1cc(C(C)=O)c[nH]1	7%	2%	0%	-5	-5
O=C1C(CCC(O)c2ccc(F)cc2)C(c2ccc(O)cc2)N1c1ccc(F)cc1 (stereo unspecified)	-2%	.	-8%	.	.
O=C(Nc1cccc(S(=O)(=O)N2CCCCC2)c1)c1ccc2ccccc2n1	0%	22%	-19%	25*	-21
COc1ccc(CCNC(=O)Cc2cc(OC)c(OC)cc2Br)cc1OC	-61%[5.75 µM]	.	?	16*	20
Cc1nn(C(C)C)c(C)c1CN1CCN(Cc2ccsc2)C(CCO)C1 (stereo unspecified)	-6%	-1%	0%	-2	-16
CCC(=O)N/N=C(\C)CC(=O)Nc1cccc([N+](=O)[O-])c1	?	12%	-7%	0	2
CCOc1ccc(N(CC(=O)NCc2cccc(OC)c2)S(=O)(=O)c2c(C)noc2C)cc1	?	-38%	?	2	-6
CCOC(=O)C1CCCN(C(=O)Cn2ncc3c([nH]c4ccc(C)cc43)c2=O)C1 (stereo unspecified)	-13%	-4%	?	-2	10
Clc1cccc(CSC2=NCCCN2)c1	-26%	5%	?	10	1
COc1cccc(OCc2cc(C(=O)N(C)CCOc3ccc(C)cc3)no2)c1	?	-58%	-3%	68*	75*
SMILES	Pf growth 96h	NS1 function inh	Pf growth 48h	CHX counter	Shiga inhibitor
C[C@@H]1C[C@H]2OC(=O)C3(CO3)[C@H]2[C@H](O)[C@]2(C)C(=O)C3OC3[C@@H]12 (stereo partly specified)	?	10%	12µM*	21*	40*
Cc1cc(C)n(CCC(=O)N2c3ccccc3CC2C)n1 (stereo unspecified)	?	-6%	-12%	-4	-8
Cn1c(SCc2ccccc2)nnc1-c1ccco1	9%	.	-3%	41*	82*
Cn1c(SCC(=O)Nc2ccccc2Oc2ccccc2)nnc1C1CC1	?	.	-7%	.	.
NC(=O)c1ncc(C(F)(F)F)cc1Oc1cccc(C(F)(F)F)c1	?	9%	.	-1	16
CN1CCN(c2ccc(Cl)cc2NC(=O)c2ccc([N+](=O)[O-])cc2)CC1	?	8%	?	-4	-10
O=C(Nc1ccc(F)cc1)Nc1cc(OCC(F)(F)F)cc(OCC(F)(F)F)c1	?	1%	?	7	-6
CCOC(=O)N1CCN(CC(=O)Nc2sc(CC)cc2C(=O)c2ccc(OC)cc2)CC1	10µM*	16%	?	-2	-11
CCC(C)N(C)Cc1cccc(C2(O)CCN(S(=O)(=O)c3ccc(F)c(C)c3)CC2)c1 (stereo unspecified)	?	-9%	13µM*	-4	-18
Cc1nn(C)c(C)c1CN(C)C(=O)c1cc2n(n1)C(C(F)(F)F)CC(c1cccs1)N2 (stereo unspecified)	9.3µM*	-3%	?	-3	-12
Cc1ccc(-c2nc(N)sc2C)cc1	58%	.	15%	15*	33*
O=C(Nc1ccc(SC(F)F)cc1)c1ccc2nccnc2c1	?	-18%	76%	46*	41*
C=CCNC(=S)N1CCC(C(=O)c2ccc(F)cc2)CC1	-2%	-13%	-28%	1	3
Cc1ccc(-n2c(N)c(-c3nc4ccccc4n3C)sc2=S)cc1	18%	-94%	1.5µM*	11*	18
O=C1OC(Nc2ccc3ncccc3c2)c2ccccc21 (stereo unspecified)	107%	13%	56%	27*	54*
CC1CCN(S(=O)(=O)c2ccc(NC(=O)CCNC(=O)c3ccc(Cl)cc3)cc2)CC1	0%	.	9%	.	.
CCc1ccc(NC(=O)CSc2nc3ccsc3c(=O)n2CCC(=O)O)cc1	7.4µM*	19%	12%	6	-10

Screening data: PubChem, National Center for Advancing Translational Sciences (NCATS)
